Results as given in the supplement of paper PMC3545927.
The other results are listed elsewhere or left out. How many sequences the whole screen found active is unknown.

Biological target: furin, P09958
Assay: furin cleavage Z-score vs untreated control; higher = more cleavage, active = 3.5 or more, inactive = 1 or less, 8 variable residues between constant flanks
Protocol: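 Multiplexed peptide-cDNA fusion cleavage assay. 8-mer variable peptides flanked by constant Cys-Ala (N-term) and Ala-Gly-Asn-Ala-Ser-Ala-Ser-Ala (C-term) and conjugated to a cDNA oligonucleotide were bead-immobilised via the N-terminus. They were treated with purified furin at a 1:10 enzyme:substrate ratio in 50 mM HEPES pH 7.5, 1 mM CaCl2, 100 mM NaCl for 7.5, 15 or 30 min. Released cDNA was counted by next-generation sequencing, and log counts versus no-furin controls were lowess-adjusted and converted to robust Z-scores.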

Sequence of furin, P09958 (P09958 whole entry): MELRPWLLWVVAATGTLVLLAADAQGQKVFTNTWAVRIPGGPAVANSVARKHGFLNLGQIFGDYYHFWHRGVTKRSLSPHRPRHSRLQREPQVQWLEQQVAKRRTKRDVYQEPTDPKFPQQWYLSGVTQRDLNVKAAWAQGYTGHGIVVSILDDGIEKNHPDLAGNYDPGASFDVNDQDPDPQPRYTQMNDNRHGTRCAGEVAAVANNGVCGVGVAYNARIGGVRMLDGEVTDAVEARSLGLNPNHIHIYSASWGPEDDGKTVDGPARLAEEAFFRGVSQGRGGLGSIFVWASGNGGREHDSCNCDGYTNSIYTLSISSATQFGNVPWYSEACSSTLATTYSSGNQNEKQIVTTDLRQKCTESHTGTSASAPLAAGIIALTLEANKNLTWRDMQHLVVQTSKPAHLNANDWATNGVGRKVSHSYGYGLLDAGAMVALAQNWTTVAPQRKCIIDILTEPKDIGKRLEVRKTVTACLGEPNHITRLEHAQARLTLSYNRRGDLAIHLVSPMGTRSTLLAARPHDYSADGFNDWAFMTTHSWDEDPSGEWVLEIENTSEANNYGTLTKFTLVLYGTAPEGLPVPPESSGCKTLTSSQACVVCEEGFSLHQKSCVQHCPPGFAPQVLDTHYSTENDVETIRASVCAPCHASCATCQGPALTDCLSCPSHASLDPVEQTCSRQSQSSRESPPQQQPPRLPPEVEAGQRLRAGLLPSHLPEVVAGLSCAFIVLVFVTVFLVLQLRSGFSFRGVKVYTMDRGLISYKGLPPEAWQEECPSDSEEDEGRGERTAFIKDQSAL

Sequence	furin cleavage Z-score (7.5 min)	furin cleavage Z-score (15 min)	furin cleavage Z-score (30 min)
CAETPCHRPSAGNASASA [HC2338]	-0.427 (inactive)	-0.0389 (inactive)	1
CAEILLGPADAGNASASA [HC665]	0.796 (inactive)	-1.29 (inactive)	0.764 (inactive)
CATEMEECSQAGNASASA [HC1798]	1.39	-0.469 (inactive)	-0.647 (inactive)
CAEVVTSTWQAGNASASA [HC2262]	0.0156 (inactive)	-1.35 (inactive)	-0.305 (inactive)
CASRCRFLRSAGNASASA [FS-1086]	4.82 (active)	4.36 (active)	4.8 (active)
CANRCRMLRSAGNASASA [FS-469]	2.76	3.91 (active)	2.25
CAQRRRQRRPAGNASASA [FS-1557]	0.0891 (inactive)	-1.68 (inactive)	0.0903 (inactive)
CAQRRRQLRSAGNASASA [FS-1254]	9.6 (active)	10.8 (active)	7.49 (active)
CAMKNRFLRSAGNASASA [FS-1645]	7.49 (active)	7.31 (active)	7.79 (active)
CAEVEVPCHRAGNASASA [HC2450]	1.03	0.836 (inactive)	1.62
CACVPCHRPSAGNASASA [HC2320]	-1.73 (inactive)	2.15	-0.71 (inactive)
CAGGPLTNSRAGNASASA [HC1502]	-0.097 (inactive)	1.45	0.841 (inactive)
